# Inconclusive results are not listed. Active and inactive are the calls of the source. Calls come from the whole dose curve.
# Molecular target: Thyrotropin receptor (Homo sapiens) (UniProt P16473)
# Assay: qHTS assay to identify small molecule antagonists of the thyroid stimulating hormone receptor (TSHR) signaling pathway (AID 1259385); note: nearly all actives have a fitted effect of over 20% in size
# Details: TSHR-HEK293 cAMP HTRF, TSH-stimulated antagonist mode; series mostly up to 92.4 µM; activity change, negative = inhibition: at the top concentration
# From the text: U.S. Tox21 Program National Center for Advancing Translational Sciences [NCATS] NIH Chemical Genomics Center [NCGC] U.S. Environmental Protection Agency [EPA] National Institutes of Environmental Health Sciences [NIEHS] National Toxicology Program [NTP] U.S. Food and Drug Administration [FDA] Tox21 Assay Overview: TSHR is the receptor for thyrotropin (thyroid stimulating hormone or TSH), a member of the glycoprotein hormone family. TSH is released by the anterior pituitary gland and is the main regulator of thyroid gland growth and development. Upon binding circulating thyrotropin, a G-protein signal cascade activates adenylyl cyclase and […] cAMP concentration is increased. cAMP is a key second messenger involved extensively in cellular signal transduction pathways associated with the majority of G-protein coupled receptors (GPCRs). The activation of these GPCRs by neurotransmitters, lipids, nucleotides, peptides and hormones results in the activation or the inhibition of plasma membrane-bound adenylate cyclase through heterotrimeric G-proteins. A cell-based TSHR assay can be used to screen chemical compounds that modulate TSHR either in agonist or antagonist mode.
# Tox21 Assay Protocol Summary: TSHR-Hek293 cells were dispensed at 800 cells/4uL/well in 1536-well white plates using a Multidrop dispenser. After the assay plates were incubated at a 37C/5% CO2 incubator for 18 hrs, 23 nL of compounds dissolved in DMSO, positive controls or DMSO only was transferred to the assay plate by a pin tool, followed by 1 ul medium containing Ro20-1724. For the antagonist mode screening, 1 uL of TSH was added on the top of the cell/compound mixtures to achieve a final agonist concentration of 1.5 ng/mL. After 30 min of incubation at room temperature, 2.5 ul/well of cAMP-d2 and 2.5 ul/well of anti-cAMP-cryptate were added respectively into the assay plates using a Flying Reagent Dispenser. The plates were incubated at room temperature for 1 hr. The fluorescence intensity in the plates was measured using an Envision plate reader. Each test compound was measured at 15 concentrations and in triplicates.
# % is set by controls: 0 for no effect and ±100 for the full control effect.
# Thyrotropin receptor (Homo sapiens), sequence (P16473 whole entry, looked up): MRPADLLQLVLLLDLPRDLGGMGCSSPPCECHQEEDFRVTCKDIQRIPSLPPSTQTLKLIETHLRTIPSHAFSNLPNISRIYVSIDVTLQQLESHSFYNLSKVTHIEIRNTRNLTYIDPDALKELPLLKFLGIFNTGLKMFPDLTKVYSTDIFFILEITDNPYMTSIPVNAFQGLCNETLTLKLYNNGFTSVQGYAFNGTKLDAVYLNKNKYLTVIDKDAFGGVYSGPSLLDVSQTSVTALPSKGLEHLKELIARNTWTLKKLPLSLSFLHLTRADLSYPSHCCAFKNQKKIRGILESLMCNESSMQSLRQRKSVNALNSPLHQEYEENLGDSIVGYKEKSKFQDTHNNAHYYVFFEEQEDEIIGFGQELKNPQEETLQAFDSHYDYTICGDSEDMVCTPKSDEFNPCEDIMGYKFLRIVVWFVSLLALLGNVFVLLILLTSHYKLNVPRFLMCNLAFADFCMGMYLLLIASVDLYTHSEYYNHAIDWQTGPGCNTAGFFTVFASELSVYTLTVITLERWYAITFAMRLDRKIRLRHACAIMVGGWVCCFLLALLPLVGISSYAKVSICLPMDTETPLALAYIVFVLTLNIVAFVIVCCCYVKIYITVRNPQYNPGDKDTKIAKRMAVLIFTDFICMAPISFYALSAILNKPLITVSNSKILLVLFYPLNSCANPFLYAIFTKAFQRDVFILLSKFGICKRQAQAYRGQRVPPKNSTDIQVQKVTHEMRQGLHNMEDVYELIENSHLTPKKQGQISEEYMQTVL
Structure (SMILES),"activity change, negative = inhibition",outcome
O=C(O)C(Br)(Br)Br,6.45% (inactive),
CC(Cc1ccccc1)NCCn1cnc2c1c(=O)n(C)c(=O)n2C (stereo not given),-0.383% (inactive),
NCCOS(=O)(=O)O,0.0112% (inactive),
CCN(CCO)CCO,2.49% (inactive),
COP(=O)(OC)O/C(C)=C/C(=O)N(C)C,-0.0247% (inactive),
CC(C)c1ccc(O)cc1,2.73% (inactive),
C[C@@H](N)[C@@H](O)c1ccccc1,0.992% [at 42.5 µM] (inactive),
CCC(=O)OC1(c2ccccc2)CCN(C)CC1,-0.0644% (inactive),
CCOC(=O)c1ncn2c1CN(C)C(=O)c1c(I)cccc1-2,1.21% [at 42.5 µM] (inactive),
COc1ccccc1OC,-1.03% (inactive),
CC(C)(N)Cc1ccccc1Cl,2.44% [at 42.5 µM] (inactive),
Oc1ccc(Cc2ccc(O)cc2)cc1,5.53% (inactive),
CCOC(=O)Nc1cccc(OC(=O)Nc2ccccc2)c1,-1.02% (inactive),
C=CCC1(C(C)CC)C(=O)NC(=O)NC1=O (stereo not given),-0.0515% [at 42.5 µM] (inactive),
CCOP(=S)(OCC)SCCl,-1.08% (inactive),
COC1=CC(=O)O[C@@H](/C=C/c2ccccc2)C1,-1.14% (inactive),
O=C(Cl)C(Cl)(Cl)Cl,1.74% (inactive),
ClC1=C(Cl)C2(Cl)C(CBr)CC1(Cl)C2(Cl)Cl (stereo not given),,inactive
CCSC(=O)Cl,0.832% (inactive),
NNCc1ccccc1,-2.19% (inactive),

Structure (SMILES),"activity change, negative = inhibition",outcome
CCC1(c2ccccc2)C(=O)N(COC)C(=O)N(COC)C1=O,0.612% [at 42.5 µM] (inactive),
CCOC(=O)N(C)N=O,1.58% (inactive),
O=C(Cl)CCl,0.393% (inactive),
CCOC(=O)C(Cl)Cc1cc(-n2nc(C)n(C(F)F)c2=O)c(F)cc1Cl (stereo not given),-0.0825% (inactive),
CC(C)(N)Cc1ccc(Cl)cc1,-1.64% [at 42.5 µM] (inactive),
COc1cccc([C@@]2(O)CCCC[C@@H]2CN(C)C)c1,-3.9% [at 42.5 µM] (inactive),
CC(=NC#N)N(C)Cc1ccc(Cl)nc1,1.23% (inactive),
Cl/C=C/CCl,-1.36% (inactive),
CC(C)(C)C(=O)Cl,-0.574% (inactive),
COC(=O)c1ccccc1CS(=O)(=O)NC(=O)Nc1nc(OC)cc(OC)n1,6.53% (inactive),
CCC(C(N)=O)N1CCCC1=O (stereo not given),1.67% [at 42.5 µM] (inactive),
C(COCC1CO1)OCC1CO1 (stereo not given),0.29% (inactive),
CCOP(=O)(CN(CCO)CCO)OCC,-1.73% (inactive),
CC[C@H](O)C(C[C@H](C)N(C)C)(c1ccccc1)c1ccccc1,-0.0451% (inactive),
[O-][Br+2]([O-])O,3.37% [at 42.5 µM] (inactive),
CCCCCCC(=O)CCCCCC/C=C/C[C@@H](O)[C@H](O)[C@@](N)(CO)C(=O)O,-2.59% [at 19 µM] (inactive),
O=C(Cl)C(Cl)Cl,-0.214% (inactive),
CC(C)(C)NC[C@H](O)c1ccc(O)cc1Cl,1.62% [at 42.5 µM] (inactive),
S=C=S,-6.13% (inactive),
CCCOC(=O)c1cncn1C(C)c1ccccc1 (stereo not given),1.73% [at 42.5 µM] (inactive),

# Reference: PubChem BioAssay (Tox21)
